“And” between values parts separate entries of the source, which are not always exact repeats. Equal values may be shown once. The whole screen tested about 38,000 compounds, of which about 1,200 (3.2%) showed an effect of 50% or more. The median lay at about -58%. This is one part of a sample in which strong results are shown more often than they occur.
Tested on: Plasmodium falciparum
Assay: Calibr Malaria Delayed Death Assay SOP
Type: functional, organism-based
Parameters: scale not given: in the data most compounds retested in dose-response had high values
Settings: concentration 4.99e-06 (unit not given; other assays of the set use mol/L)

Row | Compound | Percent Effect [%] | Percent Effect (4.99 µM)
1 | CCC1C(=O)NCCN1c1ccnc(C(C)(C)C)n1 (configuration not stated) | -75.62 | 
2 | COCC(c1ccccn1)N(C)C(=O)c1cc(-c2ccccc2O)n[nH]1 (configuration not stated) | -47.61 | 
3 | CCOCC1c2c(ncn2C)CCN1C(=O)c1cnc(C)cn1.O=C(O)C(F)(F)F (configuration not stated) | -51.51 | 
4 | CCOc1cccc(C(C)NCc2ccc(OC)c(OC)c2OC)c1 (configuration not stated) | 77.1 | 
5 | CN(C)C(=O)CN1CCN(Cc2coc(-c3cccc(F)c3)n2)CC1 | -61.15 | 
6 | COc1ccc(OC)c(C(C)NS(=O)(=O)c2cn(C)nc2C)c1 (configuration not stated) | -72.91 | 
7 | Cn1cc(CN2CCCC(CCc3ccccc3C(F)(F)F)C2)cn1 (configuration not stated) | 87.33 | 
8 | O=C(NC1CC1)N1CCn2c(Cn3cccn3)cnc2C1.O=C(O)C(F)(F)F | -67.84 | 
9 | CC(C)c1nc(CN2CCOC(CNc3cccnn3)C2)cs1 (configuration not stated) | -68.41 | 
10 | CC(C)N(CC(N)=O)C(=O)c1cnc(-c2ccc3c(c2)OCO3)s1 | -184.6 | 
11 | N#Cc1ccc(N2CCCC3(CCN(c4cccnc4)CC3)C2)cc1.O=C(O)C(F)(F)F | -71.51 | 
12 | O=C(CCS(=O)(=O)c1ccccc1)NCCCn1cccn1 | -18.78 | 
13 | O=C1CC(NCc2cccc(O)c2)CN1CCc1cccc(Cl)c1 (configuration not stated) | -115.5 | 
14 | CCCN1CCC(NCc2ccncc2)CC1 | -53.14 | 
15 | O=C(O)C(F)(F)F.O=C(O)C(F)(F)F.c1cc2c(cc1CN1C[C@@H]3COC[C@@H](N4CCCC4)[C@@H]3C1)OCO2 | 41.71 | 
16 | COc1ccc2c(c1)C(NCCc1ncc(C)s1)CCCO2 (configuration not stated) | -37.71 | 
17 | O=C(NCCc1c[nH]c2ccccc12)C1(n2cnnn2)CCCCC1 | -28.02 | 
18 | CC(C)(C)CN1CCCC12CCN(S(=O)(=O)c1ccccc1)C2.O=C(O)C(F)(F)F (configuration not stated) | 29.05 | 
19 | CO[C@@H]1CCN(Cc2c(C)noc2C)[C@@H]2CN(Cc3ccco3)C[C@@H]21.O=C(O)C(F)(F)F.O=C(O)C(F)(F)F | 39.75 | 
20 | CCN(CC)CC1CN(Cc2ccc(C)s2)Cc2nccn2C1.O=C(O)C(F)(F)F.O=C(O)C(F)(F)F (configuration not stated) | 66.72 | 
21 | Cc1ncc(CN(C)CC(O)c2cccc(C(F)(F)F)c2)s1 (configuration not stated) | 53.4 | 
22 | O=C(NCCSc1ccccc1F)NCc1cccnc1 | -28.43 | 
23 | CCS(=O)(=O)N1CCCn2c(nc(CN3CCCC3)cc2=O)C1 | -41.77 | 
24 | c1ccc(C(OCCNC2CCc3ncnn3C2)c2ccccc2)cc1 (configuration not stated) | 43.54 | 
25 | CN(C)CC1CN(Cc2ccc(F)cc2)Cc2nccn2C1.O=C(O)C(F)(F)F.O=C(O)C(F)(F)F (configuration not stated) | 12.77 | 

Row | Compound | Percent Effect [%] | Percent Effect (4.99 µM)
26 | CN1CCn2c(-c3ccccc3)cnc2C12CCN(CC1CC1)CC2.O=C(O)C(F)(F)F.O=C(O)C(F)(F)F.O=C(O)C(F)(F)F | 80.28 | 
27 | N#Cc1cc(C#N)c(SCCC(=O)Nc2ccc(F)cc2)nc1N | 10.11 | 
28 | CC(C)NC(=O)C1CCN(C(C)C(=O)N2CCc3sccc3C2)CC1 (configuration not stated) | -19.38 | 
29 | Cc1cc(N(Cc2ccccn2)C2CC2)n2nc(C(F)(F)F)nc2n1 | -69.19 | 
30 | NS(=O)(=O)NCc1cc(-c2ccc(C(F)(F)F)cc2)n[nH]1 | -60.23 | 
31 | Cc1nc2c(c(NC3CC3)n1)CCN(C(=O)CCc1cccnc1)CC2 | -33.43 | 
32 | COc1ccc(S(=O)(=O)N2C[C@@H]3CN(C)CCO[C@@H]3C2)cc1 | 58.7 | 
33 | Cc1ccc(CN(C)C(=O)CCNS(=O)(=O)c2cccnc2)cc1 | 36.55 | 
34 | C[C@@H]1CN(CCC(=O)NCc2ccccc2Cl)C[C@@]1(O)C1CC1 | 46.32 | 
35 | CC(C)OCCC(=O)N1CCN(CC(O)c2ccccc2)CC1 (configuration not stated) | -51.21 | 
36 | CO[C@@H]1CCN(c2ncccn2)[C@H]1Cc1ccccc1 | -224.1 | 
37 | Cc1nc(C)c(C)c(N2CCC3(CCN(C)C3)C2)n1 (configuration not stated) | 18.67 | 
38 | c1ccc(CCCN2CC(n3cccn3)C2)cc1 | -65.67 | 
39 | CCN(C(=O)CN1CCCC1c1ccc(OC)cc1)c1ccccc1 (configuration not stated) | 17.94 | 
40 | CN(CCc1ccccn1)C(=O)C(O)c1ccc(Br)cc1 (configuration not stated) | -90 | 
41 | Cn1ncc2c1CN(Cc1ccccc1F)CC2COCC1CC1.O=C(O)C(F)(F)F.O=C(O)C(F)(F)F (configuration not stated) | -47.59 | 
42 | Cc1cc(CN2CCC(CNS(=O)(=O)c3c(C)noc3C)CC2)c(C)o1 | 26.64 | 
43 | CN1CCN(Cc2ccccc2CNC(=O)c2cc(Cl)ccc2F)CC1 | 65.2 | 
44 | Cc1n[nH]cc1C(=O)NCc1cccnc1N1CCc2ccccc2C1 | 75.05 | 
45 | COCCN1CC[C@@H](O)[C@@H]1Cc1ccccc1.O=C(O)C(F)(F)F | -35.17 | 
46 | CCC[C@@H]1CN(C(=O)c2conc2-c2ccccc2)C[C@H]1N(C)C | 50.45 | 
47 | CC(=O)Nc1ccn(Cc2ccccc2)n1 | -105.1 | 
48 | CC(C)[C@H]1CN(C2Cc3ccccc3C2)C[C@@H]1NS(C)(=O)=O | 31.34 | 
49 | COc1ccc(CC(C)(O)CNC(=O)Cc2cccs2)cc1 (configuration not stated) | -86.25 | 
50 | Cc1cc(N(Cc2cccs2)C2CC2)n2nc(C(F)(F)F)nc2n1 | 65.64 | 

Row | Compound | Percent Effect [%] | Percent Effect (4.99 µM)
51 | CCc1ccsc1C(=O)N1CCN(C(=O)CC(F)(F)F)CC1 | -98.82 | 
52 | N[C@H]1CN(C(=O)c2ccc3[nH]c(CO)nc3c2)C[C@@H]1c1ccccc1 | -84.77 | 
53 | O=C(NCCOc1ccc(Cl)cn1)NCCc1ccccn1 | -11.42 | 
54 | CCc1noc(C(C)N(C)CC(=O)Nc2cccc(C)c2C)n1 (configuration not stated) | -134.7 | 
55 | Cc1ccc(C(CNCC2CC2)N2CCOCC2)s1 (configuration not stated) | 23.83 | 
56 | CCc1nc(C(=O)N2CCN(C)c3ccccc32)c[nH]1 | -108.8 | 
57 | COCC1CC2(CCN(Cc3ccoc3)CC2)CN1Cc1ccccn1 (configuration not stated) | 55.13 | 
58 | Cc1cnc(CN2CCN(c3ccnc(-c4ccccc4)n3)CC2)cn1 | -117.9 | 
59 | CNC(=O)CCc1cc(C2CCNCC2)nc(C)n1.Cl.Cl | -15.84 | 
60 | CC(NCCCN1CCCC1=O)c1ccc(F)cc1N(C)C (configuration not stated) | -66.62 | 
61 | CCc1cc(=O)[nH]c(-c2ccc(NC(CO)CC(C)C)nc2)n1 (configuration not stated) | -171.9 | 
62 | CCn1ncc(Cl)c1CN(C)C(=O)CCn1ncc(Br)c1C | -15.28 | 
63 | CC(O)CN1CCC(CNCc2cccc(C(N)=O)c2)CC1 (configuration not stated) | -77.28 | 
64 | OCC1(Cc2cccc(Cl)c2)CCCN(c2ncccn2)C1 (configuration not stated) | -87.85 | 
65 | CC(C)OC[C@H]1CCC[C@]12CN(C(=O)C1CCOCC1)CCO2 | -62.83 | 
66 | CCCS(=O)(=O)N1CCOC2(CCCN(c3ccccn3)C2)C1.O=C(O)C(F)(F)F (configuration not stated) | -72.32 | 
67 | c1cnc(-c2nc(C3CCOC3)no2)cn1 (configuration not stated) | -46.11 | 
68 | N#Cc1ccc(F)c(CNC(=O)NC(CO)c2ccccc2)c1 (configuration not stated) | -103.2 | 
69 | CC(C)[C@@H]1CN(S(=O)(=O)c2cccc(C(=O)O)c2)C[C@H]1N(C)C | -75.82 | 
70 | Cc1noc([C@@]23CCO[C@@H]2CCN(S(=O)(=O)c2cccnc2)C3)n1 | -112.8 | 
71 | CC(C)(C)OC(=O)NC1CCCN(Cc2cccs2)C1 (configuration not stated) | 25.55 | 
72 | C[C@@H]1CN(C2CCN(Cc3nn(C)c4cccc(Cl)c34)CC2)C[C@H](C)O1 | -11.21 | 
73 | O=C(c1cc(-c2ccn(CC3CC3)n2)n2ccccc12)N1CCCO1 | -90.15 | 
74 | CC(NC(=O)Cn1ccc2sccc2c1=O)c1ccccc1 (configuration not stated) | -76.67 | 
75 | O=C(O)C(F)(F)F.O=C(O)C(F)(F)F.O=C(c1cccnc1)N1CCN2C[C@H](OCc3ccccc3)C[C@H]2C1 | -25.13 | 

Row | Compound | Percent Effect [%] | Percent Effect (4.99 µM)
76 | COc1cccc(N2C(=O)CC3(CCCNC3)C2=O)c1.Cl (configuration not stated) | -161.5 | 
77 | CNc1cc(N2CCCC2CNCc2cccc(C#N)c2)ncn1 (configuration not stated) | -40.51 | 
78 | COc1cc(CCC(=O)NC(C)C)ccc1OCC(F)(F)F | -88.73 | 
79 | Cc1nnn2c1COC(CNC(=O)c1cccn1C)C2 (configuration not stated) | -28 | 
80 | CCOCCNCC1CCN(CCO)CC1 | -86.72 | 
81 | CC(NS(C)(=O)=O)c1nc(-c2ccc(Br)cc2)no1 (configuration not stated) | -124.5 | 
82 | O=C(CSC1CCc2ccccc2NC1=O)NCc1ccccc1 (configuration not stated) | -28.24 | 
83 | Cc1ccc(S(=O)(=O)N(CC(N)=O)CC(C)C)cc1C | -27.83 | 
84 | CN(Cc1nnc(C2CC2)n1C)C1CCN(CCc2ccccc2)C1 (configuration not stated) | -85.28 | 
85 | OC[C@@H]1CCCN1c1nccc(-c2c[nH]nc2-c2ccncc2)n1 | 66.81 | 
86 | COc1cccc(CCC(=O)N2CCCCC2Cn2cccn2)c1 (configuration not stated) | -142.5 | 
87 | Cc1ccc2c(c1)C(NC1CC1)CC21CCNCC1.Cl (configuration not stated) | 82.38 | 
88 | CN1CCN(c2ccc(NC(=O)c3ccoc3)c(C(F)(F)F)c2)CC1 | -45.74 | 
89 | Fc1ccc(CC2CCN(Cc3cscn3)CC2)cc1 | 50.2 | 
90 | CCOC(=O)C1(CCOC)CCN(Cc2nccn2CC)CC1 | -18.48 | 
91 | C[C@@H]1CN(Cc2cc(C3CCCCC3)no2)CC[C@]1(C)O | -5.788 | 
92 | COc1cccc(CN(C)C(=O)CN2CC(n3nc(C)cc3C)C2)c1 | 62.45 | 
93 | Cc1ccc(CN(c2cc(C)nc3nc(C(F)(F)F)nn23)C2CC2)cc1 | 93.63 | 
94 | CCOC(=O)N1CCc2ccccc2C12CCNCC2.Cl | 52.81 | 
95 | O=C(N[C@@H]1CCCNC1)C1(Oc2ccc(Cl)cc2)CCNCC1 | -19.49 | 
96 | c1ccc2[nH]c(C3CCN(Cc4nnc(C5CC5)o4)CC3)cc2c1 | -66.02 | 
97 | COc1cccc(CCn2ccnc2-c2cn(C3CCNCC3)nn2)c1 |  | -32.98% and -26.9%
